# SRC2 inh: inhibition of GAL4-SRC2 driven luciferase reporter, primary screen, SRC2 inhibitor project, cell-based, luminescence; Nuclear receptor coactivator 2 (Homo sapiens), Q15596; HEK293 GAL4-SRC2 luciferase reporter; inhibition, % at 9 µM; actives 0.17% (n = 370,000); AID 651957, 2012;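 active = inhibition above the mean inhibition of all tested compounds plus 3 SD, set per campaign, cut at about 52% in these data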;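 note: 0% = DMSO treated cells and 100% = cells given Gossypol at 36 µM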
# GalR3 antagonist: GalR3 antagonists in HEK293 cells, primary screen, cell-based, fluorescence readout | Galanin receptor type 3 (Homo sapiens), O60755 | HEK293 GalR3-CNG cAMP membrane potential fluorescence; galR3 body fused to GalR1 C-terminus | inhibition, % at 3 µM | actives 0.44% (n = 360,000);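 active = inhibition above the screen-wide average plus 3 SD, cut at about 13% in these data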;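 note: forskolin and galanin both at EC90 stimulate the cells; cAMP rise reported by CNG channel membrane potential dye signal; 0% = forskolin plus galanin with DMSO and 100% = forskolin alone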
# NR2F2 inh: NR2F2 transcriptional activity inhibitors, primary screen, cell-based, luciferase reporter, HEK293T, luminescence | AID 686940, 2013 | COUP transcription factor 2 (Homo sapiens), P24468 | actives 0.7% (n = 370,000) | inhibition, % at 8.6 µM | HEK293T NGFI-A luciferase reporter;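 active = inhibition above a per-plate cutoff, mean inhibition of test wells between control levels plus 3 SD, cut at about 38% in these data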;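 note: cells cotransfected with COUP-TFII expression vector driving the NGFI-A reporter; 0% = median of COUP-TF2 test wells and 100% = reporter-only cells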
# NCOA3 inh: SRC3 coactivator transcriptional activity inhibitors, primary screen, cell-based, luminescence; Nuclear receptor coactivator 3 (Homo sapiens), Q9Y6Q9; HEK293 GAL4-SRC3 luciferase reporter; inhibition, % at 3.6 µM; actives 0.17% (n = 360,000); AID 588352, 2011;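 active = inhibition above a per-campaign cutoff, the mean of all compounds plus 3 SD, cut at about 60% in these data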;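 note: 0% = DMSO-treated cells and 100% = gossypol-treated cells at 36 µM; higher means less SRC3-driven luciferase light from the GAL4 reporter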
# SRC1 inh: SRC1 coactivator transcriptional activity inhibitors, primary screen, cell-based, luminescence; Nuclear receptor coactivator 1 (Homo sapiens), Q15788; HEK293 GAL4-SRC1 luciferase reporter; inhibition, % at 3.6 µM; actives 0.12% (n = 360,000); AID 588354, 2011;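 active = inhibition above the campaign mean plus 3 SD, with each screening campaign given its own cutoff, cut at about 60% in these data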;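 note: 0% = DMSO treated cells and 100% = gossypol at 36 µM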
# LRH-1 inv ag: LRH-1 (NR5A2) inverse agonists, primary screen, cell-based, luminescence, HEK293T, StAR-luciferase reporter. inhibition, % at 3.6 µM. LRH-1 transfected, 24 h. actives 0.13% (n = 360,000). Nuclear receptor subfamily 5 group A member 2 (Homo sapiens), O00482;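 active = inhibition above the mean inhibition of all tested compounds plus 3 SD, cut at about 73% in these data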;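 note: 0% = DMSO wells and 100% = reporter-only cells lacking LRH-1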
# GalR3 conf: GalR3 antagonist hit confirmation, cell-based, fluorescence, triplicate; shares compounds with GalR3 antagonist; HEK293 GalR3 CNG cAMP biosensor, membrane potential fluorescence; galR3 fused to GalR1 carboxy tail; challenged with forskolin and galanin at EC90; inhibition, % at 3 µM; actives 59% (n = 1,600);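 active = inhibition above the primary screen's cutoff, the mean inhibition of all screened compounds plus 3 SD, cut at about 13% in these data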;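 note: 0% = forskolin plus galanin and 100% = forskolin alone with DMSO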
# HEK-CNG parental: nonspecific cAMP agonists in parental HEK-CNG cells, counter-screen for GalR3 antagonist project, cell-based, fluorescence, high throughput | activation, % at 3 µM | actives 10% (n = 1,600) | HEK293-CNG parental cells, cAMP membrane potential fluorescence; normalised: DMSO wells 0%, forskolin wells 100% | shares compounds with GalR3 antagonist | AID 652268, 2013; in the data active = activation above about 1.3%
# Starred values were filed as active, the others as inactive; x = no result given. Sampled rows, rich in hits. Any-hit rate of the full collection: about 1.1%.
SMILES,SRC2 inh,GalR3 antagonist,NR2F2 inh,NCOA3 inh,SRC1 inh,LRH-1 inv ag,GalR3 conf,HEK-CNG parental
CCOC(=O)[C@]12CCCC3=C1N(CCC3)C(=O)[C@@H](CC(=O)N1CCN(C(=O)C3CC3)CC1)C2,7,x,3,x,x,x,x,x
CCc1ccc(-c2nnn(CCC#N)n2)cc1,-25,-3,-8,-13,-32,-17,x,x
CC(C)=C1Cc2ccccc2C1=O,2,13*,17,-2,-10,11,0,0
COCCCNC(=O)[C@@H](Cc1ccccc1)NC(=O)[C@H]1O[C@@H](n2ccc(=O)[nH]c2=O)[C@H](O)[C@@H]1O,-18,-7,0,x,x,x,x,x
COc1cc(CNc2ncnc3c2ncn3[C@H]2CN(Cc3ccc(C(=O)O)cc3)C[C@@H](CO)O2)cc(OC)c1OC,-13,-9,12,-8,-3,11,x,x
O=C(Nc1cccc(N=Cc2cc(Br)cc(Br)c2O)c1)c1ccco1,-30,17*,5,-7,-29,1,14*,0
O=[N+]([O-])c1c(Nc2ccccc2O)ccc2nonc12,-17,7,-13,-4,-11,-2,x,x
CCCC1CCC2(CC1)CCC2OC(=S)NCc1cccc(OC)c1 (stereo not drawn),x,x,1,x,x,x,x,x
CC(C)n1cnc2c(Nc3cccc(Cl)c3)nc(NCCCO)nc21,-41,-5,19,-16,-45,11,x,x
COc1cccc(Cn2c(NCc3ccccn3)nc3c2c(=O)n(C)c(=O)n3C)c1,-26,14*,-1,x,x,x,10,0
Cc1ccc(-c2nn3c(C)nnc3c3ccccc23)cc1S(=O)(=O)NC(C)c1ccccc1 (stereo not drawn),-6,15*,-29,21,-6,21,23*,1
CCNC(=O)NC(=O)C(C)OC(=O)[C@H](C)NS(=O)(=O)c1c(C)c(C)cc(C)c1C (stereo partly drawn),11,39*,4,-3,12,2,-2,0
COC(=O)C(Sc1ccc(Cl)cc1)C1SC(=S)N(Cc2ccccc2)C1=O (stereo not drawn),3,0,15,-7,-24,-4,x,x
Cc1ccc(-n2nc3c(=O)n(CC(=O)NCCCc4ccccc4)nc(C)c3c2C)cc1,-16,-9,12,15,-11,-7,x,x
COc1ccc(N2CCCN(CC(=O)Nc3ccc(Cl)c(Cl)c3)CC2)cc1,-2,x,17,x,x,x,x,x
OCc1ccccc1O[C@@H]1O[C@H](CO)[C@@H](O)[C@H](O)[C@H]1O,1,-4,2,5,-3,-18,x,x
CC(=O)Nc1ccc(-c2csc(NC(=O)C3CC(=O)N(c4ccc5c(c4)OCCO5)C3)n2)cc1 (stereo not drawn),20,14*,5,0,-10,-26,4,0
CCCC(=O)OCCNc1cc(Sc2nccn2C)c2nonc2c1[N+](=O)[O-],10,40*,2,19,-13,-14,24*,0
Cc1ccc(/C(N)=N/OC(=O)CCC2CCCC2)cc1,-30,13*,21,7,-9,-7,-2,0
COc1ccc(NS(=O)(=O)c2ccc3oc(SC(C)C(N)=O)nc3c2)cc1 (stereo not drawn),-1,24*,36,18,5,25,0,0
COc1ccc(/C=C2\CC3(OC(=O)c4ccc(F)cc4)CCCN2C3)cc1 (stereo not drawn),2,x,-3,x,x,x,x,x
O=S(=O)(c1ccccc1Cl)N1CCCC1c1nc(-c2ccccc2Cl)no1 (stereo not drawn),8,1,11,8,0,3,x,x
COc1ccccc1NC(=O)c1ccc(S(=O)(=O)N2CCCC2)cc1,-16,6,4,-10,13,-29,x,x
O=C(Nc1ccc(OC(F)(F)F)cc1)Nc1c(-c2ccc(C(F)(F)F)cc2)nc2ncccn12,-5,x,4,x,x,x,x,x
CCCC(=O)NC(c1ccccc1OC)c1ccc2cccnc2c1O (stereo not drawn),x,x,x,53,39,80*,x,x
SMILES,SRC2 inh,GalR3 antagonist,NR2F2 inh,NCOA3 inh,SRC1 inh,LRH-1 inv ag,GalR3 conf,HEK-CNG parental
Cc1nc2cc(NC(=O)N3CCC(c4ccccc4)C3)ccc2n1C (stereo not drawn),-45,31*,-14,-27,-50,-51,0,0
Cc1ccc(-n2c(=O)cc(N3CCN(C(=O)c4ccco4)CC3)[nH]c2=O)cc1,-82,15*,-46,-24,6,-22,0,0
O=C1C(CN2CCCC2)CCCC1CN1CCCC1 (stereo not drawn),-27,15*,-70,2,-6,-29,-1,1
Cc1ccc2[nH]c(=O)c(CN(Cc3nnnn3C3CCCC3)C3CCCCC3)cc2c1,-2,14*,-4,2,-54,-6,1,1
CCOc1ccc(NC(=S)NC(=O)c2c(Cl)cnn2CC)c([N+](=O)[O-])c1,13,14*,3,4,-14,5,9,0
O=C1NC(=Nc2ccccc2)S/C1=C\c1cccnc1,-29,2,5,19,-14,5,x,x
COc1ccc(Nc2nc(Cl)nc(NCCO)n2)cc1,-13,20*,-3,2,-6,15,-1,0
CCOC(=O)c1ccc(-c2c(-c3cc(OC)c(OC)c(OC)c3)noc2C)cc1F,15,x,-24,-11,-6,21,5,3.8*
CCCCc1nnc(NC(=O)c2nc3nccc(C)n3n2)s1,-18,-5,14,5,4,10,x,x
COc1ccc(S[C@]2(C(=O)N(C)C)CC(=O)N(S(=O)(=O)c3ccc(F)cc3)[C@@H]2c2ccc(OC)cc2)cc1,1,x,5,x,x,x,x,x
